Source: PubChem (National Center for Advancing Translational Sciences (NCATS))
Cruzain noTriton: cruzain (T. cruzi) inhibition without detergent | purified cruzain, Z-FR-AMC fluorescence, no detergent | Potency, µM, inactives show max response, negative = inhibition, most hits filed as inhibitors | hit rate 2.3% among 200,000 | AID 1476;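 also: plate controls were enzyme without inhibitor for no effect and buffer without enzyme for full effect; nearly all actives have a fitted effect of over 40% in size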
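Purified cruzain at 1.5 nM, pre-incubated 15 min with compound at room temperature in 100 mM sodium acetate pH 5.5, 5 mM DTT, 0.00005% Triton X-100. Reaction started with 2 uM Z-FR-AMC; AMC fluorescence increase over 60 s gives rate.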
Cruzain Triton: cruzain (T. cruzi) inhibition with detergent. hit rate 0.43% among 200,000. Potency, µM, without a hit: max response, negative = inhibition, usual class: inhibitors. purified cruzain, Z-FR-AMC fluorescence, 0.01% Triton;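 also: plate controls were neutral wells for no effect and buffer without enzyme for full effect; nearly all actives have a fitted effect of over 40% in size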
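Detergent-containing arm of a paired screen for aggregation-based inhibition: 0.01% Triton X-100 present. Cruzain at 1.5 nM cleaved 2 uM Z-FR-AMC at pH 5.5 with 5 mM DTT; AMC fluorescence gain over 60 s measured activity.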
Papain inh: papain (Carica papaya) inhibition counter-screen; Potency, µM, for inactives: max response, negative = inhibition, actives largely listed as inhibitors; shares compounds with Cruzain Triton; hit rate 41% among 410; purified papain, Z-FR-AMC fluorescence cleavage;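 also: 0% = no-compound wells and -100% = no-enzyme wells; nearly all actives have a fitted effect of over 35% in size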
Target sequence (P00784 whole entry, looked up): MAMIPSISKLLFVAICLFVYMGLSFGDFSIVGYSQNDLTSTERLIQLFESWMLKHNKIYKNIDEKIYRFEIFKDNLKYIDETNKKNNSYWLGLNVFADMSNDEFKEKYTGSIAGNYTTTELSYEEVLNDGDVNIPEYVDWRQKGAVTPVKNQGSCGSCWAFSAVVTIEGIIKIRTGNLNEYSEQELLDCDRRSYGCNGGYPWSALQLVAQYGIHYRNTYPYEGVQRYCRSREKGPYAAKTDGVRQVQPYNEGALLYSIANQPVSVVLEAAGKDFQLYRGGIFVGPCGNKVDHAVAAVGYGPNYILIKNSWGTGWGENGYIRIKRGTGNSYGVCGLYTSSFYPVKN
Active calls of the source: *. This is a sample that favours compounds with a hit; in the whole collection about 2.4% have one here. Calls follow the shape of the dose curve; as a rule, active = well fitted curve in the direction sought with a large enough effect; inconclusive = small, poorly fitted or top-dose-only effect, or another doubt; inactive = no such curve, though single readings can be large; an effect the other way counts as inactive or inconclusive. Potency is read from the fitted curve at half-maximal effect.

How did O=C(NCCc1nc2ccccc2n1CCOc1cccc2ccccc12)C1CCCCC1 do in these assays?
Papain inh: 3%

Results for COc1ccccc1CNc1nccn(-c2ccccc2)c1=O ?
Cruzain noTriton: -22%; Cruzain Triton: -14%

Results for O=C(COC(=O)/C=C/c1ccccc1[N+](=O)[O-])Nc1ccc(OC(F)F)cc1 ?
Cruzain noTriton: -21%; Cruzain Triton: -1%

Results for Cc1oc2c(cc(NS(=O)(=O)c3ccc(F)cc3)c3ccccc32)c1C(=O)OCc1ccccc1 ?
Cruzain noTriton: inconclusive; Cruzain Triton: 0%

Results for Cc1ccccc1-n1c(C)cc(/C=C2/C(=N)N3C(c4ccccc4)=CSC3=NC2=O)c1C ?
Cruzain noTriton: 3.2µM*; Cruzain Triton: -1%; Papain inh: 13%

Results for CCc1c(C)c2ccc(O)c(CN3CCN(c4ccc(F)cc4)CC3)c2oc1=O ?
Cruzain noTriton: -5%; Cruzain Triton: -1%

What do the screens show for `CCc1ccccc1NC(=O)CSc1nnc([C@@H](N)Cc2c[nH]c3ccccc23)o1`?
Cruzain noTriton: 10µM*; Cruzain Triton: 10µM*; Papain inh: 7%

How did Cc1nn2c(=O)cc(COC(=O)c3cccc(NC(=O)c4cccs4)c3)nc2s1 do in these assays?
Cruzain noTriton: 9%; Cruzain Triton: 0%

How did COc1ccccc1CNC(=O)c1c[nH]c2ccc(S(=O)(=O)Nc3cc(C)cc(C)c3)cc2c1=O do in these assays?
Cruzain noTriton: inconclusive; Cruzain Triton: -5%

Results for O=C(COc1ccc(F)cc1)NCCc1nc2ccccc2[nH]1 ?
Cruzain noTriton: -8%; Cruzain Triton: 1.6µM*; Papain inh: 3.5µM*

What do the screens show for `O=C(CSc1nc2ccccc2s1)N1c2ccccc2Sc2ccc(Cl)cc21`?
Cruzain noTriton: 16µM*; Cruzain Triton: 5%

How did Cc1ccc(NC(=O)C2CCCN(S(=O)(=O)c3ccc4[nH]c(=O)ccc4c3)C2)cc1Cl (configuration not stated) do in these assays?
Cruzain noTriton: -1%; Cruzain Triton: -1%

How did CNc1ccccc1C(=O)N1CCc2c([nH]c3ccccc23)C1=O do in these assays?
Cruzain noTriton: -14%; Cruzain Triton: -6%

Results for CCCCNc1nc(C#N)nc(Nc2ccccc2)n1 ?
Papain inh: 1µM*

Results for Cc1ccccc1OCCCCn1c(CCNC(=O)C2CCCCC2)nc2ccccc21 ?
Papain inh: 11µM*

What do the screens show for `CCCCn1c(SCC(=O)Nc2cccc(OC)c2)nc2ccsc2c1=O`?
Cruzain noTriton: 6%; Cruzain Triton: -2%

What do the screens show for `C/C(=N\NC(=O)c1ccc(Cl)cc1)c1ccc(Br)s1`?
Cruzain noTriton: inconclusive; Cruzain Triton: 5%

What do the screens show for `CCCS(=O)(=O)c1nc(S(=O)(=O)c2ccc(C)cc2)c(NCc2ccco2)s1`?
Cruzain noTriton: 0%; Cruzain Triton: -4%

Results for COc1ccc(CCNC(=O)c2cc(Sc3cccc(Cl)c3)nc3ccccc23)cc1OC ?
Cruzain noTriton: inconclusive; Cruzain Triton: 0%

How did O=C(Nc1ccccc1-c1nnn(CC(=O)N2CCCc3ccccc32)n1)c1ccco1 do in these assays?
Cruzain noTriton: inconclusive; Cruzain Triton: 0%

How did COc1ccc(N2CCN(Cc3cccn3-c3nnc(N4CCN(C5CCCCC5)CC4)s3)CC2)cc1 do in these assays?
Cruzain noTriton: -8%; Cruzain Triton: -2%

How did CCCC(=O)Nc1nc(C)c(-c2csc(Nc3ccccc3C)n2)s1 do in these assays?
Cruzain noTriton: -27%; Cruzain Triton: 2%

How did COc1cc2c(cc1NC(=O)c1ccc3c(c1)OCO3)oc1ccccc12 do in these assays?
Cruzain noTriton: inconclusive; Cruzain Triton: -9%

Results for CCC(C)[C@@H](N)C(=O)N/N=C/c1ccc2ncccc2c1 (some centres not stated) ?
Cruzain noTriton: 10µM*; Cruzain Triton: 10µM*; Papain inh: 6%

Results for COc1cc2c(cc1NC(=O)CSc1ccc(C)cc1)oc1ccccc12 ?
Cruzain noTriton: -29%; Cruzain Triton: 3%

What do the screens show for `O=C(CN1C(=O)C2CC=CCC2C1=O)Nc1nnc(SCc2ccc(Cl)cc2)s1` (configuration not stated)?
Cruzain noTriton: -20%; Cruzain Triton: -3%

Results for CCOc1cc(CNC(=O)c2cc(-c3ccccc3)n[nH]2)cc(OCC)c1OCC ?
Cruzain noTriton: 15%; Cruzain Triton: -7%

Results for COc1ccc(/C=C/c2nc(C#N)c(N3CCCCC3)o2)cc1OC ?
Cruzain noTriton: -4%; Cruzain Triton: -13%

How did Cc1ccc(NC(=O)c2cccn2-c2nnc(N3CCCCC3)s2)cc1Cl do in these assays?
Cruzain noTriton: -5%; Cruzain Triton: -7%

Results for N#Cc1nc(N2CCOCC2)nc(N2CCOCC2)n1 ?
Cruzain noTriton: 1.3µM*; Cruzain Triton: 1.1µM*; Papain inh: 1.3µM*

What do the screens show for `COc1ccc2cc3cc(C(=O)NCCCN4CCOCC4)oc3nc2c1`?
Cruzain noTriton: inconclusive; Cruzain Triton: 32µM*; Papain inh: 16µM*

Results for C[C@H]1C(c2cccc(Cl)c2)=NN(c2ccccc2)[C@@H]1CO ?
Cruzain noTriton: inconclusive; Cruzain Triton: 0%

Results for O=C(c1ccco1)N1CCC[C@@]2(CCN(c3ncccn3)C2)C1 ?
Cruzain noTriton: -3%; Cruzain Triton: 0%

How did COCC(=O)N1CCC2(CC1)CN(C(=O)Nc1ccc(OC)cc1)C2 do in these assays?
Cruzain noTriton: 5%; Cruzain Triton: 2%

How did O=C(CSc1nnc(-c2ccco2)c(-c2ccco2)n1)Nc1ccccc1 do in these assays?
Cruzain noTriton: 20µM*; Cruzain Triton: 22µM*; Papain inh: 25µM*

Results for COc1cccc([C@@H]2Oc3ccc(OC)cc3C(=O)[C@H]2OC(=O)NS(=O)(=O)c2ccc(C)cc2)c1 ?
Cruzain noTriton: -1%; Cruzain Triton: -4%

What do the screens show for `COc1ccc(Cl)cc1NC(=O)c1cc(S(=O)(=O)N(C)Cc2ccccc2)ccc1F`?
Cruzain noTriton: 1%; Cruzain Triton: 1%

What do the screens show for `CCOC(=O)c1ccc(N2CSC3=C(C#N)C(c4cccs4)CC(=O)N3C2)cc1` (configuration not stated)?
Cruzain noTriton: -16%; Cruzain Triton: -9%; Papain inh: 2%

Results for CCOC(=O)c1c(N2C(=O)C3C4C=CC(O4)C3C2=O)sc2c1CCCC2 (configuration not stated) ?
Cruzain noTriton: 19%; Cruzain Triton: 6%

How did COc1ccc(CNC(=O)Cn2ncc3c4ccccc4n(Cc4cccc(Cl)c4)c3c2=O)cc1 do in these assays?
Cruzain noTriton: -1%; Cruzain Triton: -7%

What do the screens show for `Cc1cccc(N2C(=O)CS(=O)(=O)C23C(=O)N(Cc2c(F)cccc2Cl)c2ccccc23)c1` (configuration not stated)?
Cruzain noTriton: 3.2µM*; Cruzain Triton: -4%

How did c1ccc(-c2ncc(CSc3nncn3-c3ccccc3)s2)cc1 do in these assays?
Cruzain noTriton: 12%; Cruzain Triton: -2%

What do the screens show for `CCOC(=O)C1CCN(C(=O)Cn2ncc3c4ccccc4n(Cc4ccccc4)c3c2=O)CC1`?
Cruzain noTriton: inconclusive; Cruzain Triton: -10%

How did c1ccc(-c2ccc(Oc3cc(N4CCOCC4)nc(-c4ccccc4)n3)cc2)cc1 do in these assays?
Cruzain noTriton: 10µM*; Cruzain Triton: 4%

What do the screens show for `O=[N+]([O-])c1ccccc1S(=O)(=O)NCC1CCC(CNCC2CCc3ccccc3C2)CC1` (configuration not stated)?
Cruzain noTriton: -5%; Cruzain Triton: -3%; Papain inh: 5%
